RPL19A TOR yeast: RPL19A-GFP expression modulators in yeast, primary screen, cell-based, S. cerevisiae, multiplex flow cytometry, MLPCN; S. cerevisiae RPL19A-GFP strain, 3 h; active compounds read low; hit rate 0.3% among 330,000; AID 2025, 2009; percent response vs DMSO, % at 10 µM;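 active means percent response vs DMSO below 50%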;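 further: median channel GFP fluorescence of the barcoded RPL19A-GFP strain; lower means less RPL19A-GFP as with rapamycin TOR inhibition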
AGP1 TOR yeast: modulators of AGP1-GFP expression in yeast TOR pathway, primary screen, cell-based, multiplex flow cytometry, S. cerevisiae, MLPCN library; 3 h; GFP as percent of DMSO wells; GFP response vs DMSO, % at 10 µM; hit rate 0.02% among 320,000; AID 2066, 2009;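 active means GFP response relative to DMSO above a set limit, near screen average plus 3 SD, cut at about 150% in these data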;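 further: median GFP channel fluorescence of the gated AGP1 strain per well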
MEP2-GFP yeast: modulators of MEP2-GFP levels in yeast, primary screen, S. cerevisiae, multiplex flow cytometry, MLPCN library. hit rate 0.51% among 330,000. S. cerevisiae MEP2-GFP strain, 3 h; 100% = DMSO control level. GFP response vs DMSO, % at 10 µM. AID 2016, 2009;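 active means GFP response versus DMSO above a set limit, roughly screen mean plus 3 SD, cut at about 180% in these data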;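 further: median GFP fluorescence of the barcode-gated MEP2-GFP cells per well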
CIT2-GFP yeast: modulators of CIT2-GFP expression in yeast, primary screen, S. cerevisiae, GFP fusion, multiplex flow cytometry, MLPCN library; S. cerevisiae CIT2-GFP strain, 3 h; 100 means same as DMSO wells; GFP response vs DMSO, % at 10 µM; hit rate 0.065% among 320,000;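 active means GFP response relative to DMSO above a set limit, near the screen mean plus 3 SD, cut at about 150% in these data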;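 further: ratio of well median GFP fluorescence to mean of DMSO wells on the plate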
LAP4 TOR yeast: modulators of LAP4-GFP expression in yeast, primary screen, S. cerevisiae, multiplex flow cytometry, MLPCN library; GFP response vs DMSO, % at 10 µM; 3 h; median GFP as percent of DMSO wells; hit rate 0.34% among 320,000;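 active means GFP response vs DMSO above a set limit, about the screen mean plus 3 SD, cut at about 150% in these data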
LAP4-GFP pick2: LAP4-GFP expression modulators in yeast, confirmation, cell-based, second cherry pick, flow cytometry | S. cerevisiae LAP4-GFP strain, 3 h | shares compounds with LAP4 TOR yeast | hit rate 20% among 590 | AID 2621, 2010 | GFP response vs DMSO, % at 10 µM;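 active means GFP signal as percent of the solvent control above about 150%, meaning raised reporter expression, limit read from the data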
MEP2-GFP pick2: modulators of MEP2-GFP levels in yeast, confirmation, S. cerevisiae, flow cytometry GFP, second cherry picks. S. cerevisiae MEP2-GFP strain, 3 h. hit rate 10% among 590. shares compounds with LAP4 TOR yeast. GFP response vs DMSO, % at 10 µM. AID 2622, 2010;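 active means GFP signal above 150% of the solvent control wells, that is a rise of more than half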;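 further: median channel GFP fluorescence of all gated yeast cells per well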
RPL19A-GFP pick2: RPL19A-GFP modulators in TOR pathway yeast, confirmation, cell-based, S. cerevisiae, flow cytometry, second cherry pick; S. cerevisiae RPL19A-GFP strain, 3 h; active compounds read low; 100% means same as DMSO wells; GFP response vs DMSO, % at 10 µM; shares compounds with LAP4 TOR yeast; AID 2623, 2010; hit rate 3% among 590;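 active means under 65% GFP response relative to DMSO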;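 further: median GFP channel fluorescence per well over the all cells gate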
CIT2 GFP CP2: modulators of CIT2-GFP expression in yeast, confirmation, flow cytometry, second cherry pick, single plex. GFP response vs DMSO, % at 10 µM. S. cerevisiae CIT2-GFP strain, 3 h; DMSO control wells read 100%. shares compounds with LAP4 TOR yeast. hit rate 8% among 590;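 active means GFP response vs DMSO above about 150%, limit read from the data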;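 further: median green fluorescence per well over all gated yeast cells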
AGP1 GFP CP2: AGP1-GFP expression modulators, hit retest, confirmation, cell-based, flow cytometry, S. cerevisiae, cherry pick set 2. shares compounds with LAP4 TOR yeast. S. cerevisiae AGP1-GFP strain, 3 h. percent response vs DMSO, % at 10 µM. 590 tested, under 10 active;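 active means over 150 percent of DMSO response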;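 further: median GFP channel fluorescence over all cells without mother daughter split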
Of the large screens only hits and unclear results are named; the others gave an inactive call (follow-up assays come after a bar, where shown). A selection: hits, their analogues and other compounds. The true share with any hit is near 0.93%.

O=S1OC(c2ccccc2)c2cc(Cl)ccc21 (stereo not given)	LAP4 TOR yeast 157 | LAP4-GFP pick2 inactive | MEP2-GFP pick2 inactive | RPL19A-GFP pick2 inactive | CIT2 GFP CP2 inactive | AGP1 GFP CP2 inactive
O=C(COc1ccc(Br)cc1CNC1CCCC1)Nc1ccccc1	none
COc1cccc(/C=N/Nc2nc(Nc3ccc([N+](=O)[O-])cc3)nc(N3CCCC3)n2)c1O	none
Cc1ccc(CNc2nc(N)c([N+](=O)[O-])c(Nc3cccc(F)c3)n2)cc1	none
O=C(CSc1nncc(=O)[nH]1)Nc1cccc([N+](=O)[O-])c1	none
Cc1ccc2c(c1)N(CC(=O)Nc1ccccc1F)C(=O)CO2	none
Cc1ccc(S(=O)(=O)N2CCCCC2CCNC(=O)C(=O)NCC2CCCO2)cc1 (stereo not given)	none
CCc1ccc(C2=NN(S(C)(=O)=O)C(c3cccs3)C2)cc1 (stereo not given)	MEP2-GFP yeast 378, CIT2-GFP yeast 230, LAP4 TOR yeast 258 | LAP4-GFP pick2 253 | MEP2-GFP pick2 484 | RPL19A-GFP pick2 inactive | CIT2 GFP CP2 384 | AGP1 GFP CP2 inactive
CN(C)c1oc(/C=C/c2cccs2)nc1S(=O)(=O)c1ccccc1	none | LAP4-GFP pick2 inactive | MEP2-GFP pick2 inactive | RPL19A-GFP pick2 inactive | CIT2 GFP CP2 inactive | AGP1 GFP CP2 inactive
O=C(OCC(=O)N1CCN(C(=O)c2ccco2)CC1)c1cc(-c2ccco2)nc2ccccc12	none
Cc1cc(Nc2cccc(Cl)c2)nc(NCc2ccccc2)n1	none
Cc1ccc(C2=NOC(=O)/C2=C\c2ccccc2)cc1	none

Screening data: PubChem BioAssay, NMMLSC
